Reference: PubChem BioAssay (NCI)
The panel holds about 83,000 compounds, 20% with a hit somewhere; the sample as a whole holds those more often.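 96-well plates, one dose, 48 hours. Percent growth reported; active if below 10.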 Values without a mark were called inactive. Activity calls are given as the source filed them.

Columns and labels:
Test in all cases: NCI-60 one-dose screen, 48 h (100 = growth as untreated, 0 = no growth, -100 = all killed)
Settings in all cases: 10 µM
SK-MEL-2 melanoma = system: SK-MEL-2 melanoma
EKVX NSCLC = system: EKVX NSCLC
SN12C renal = system: SN12C renal
UO-31 renal = system: UO-31 renal
TK-10 renal = system: TK-10 renal
ACHN renal = system: ACHN renal
CAKI-1 renal = system: CAKI-1 renal
MOLT-4 leukemia = system: MOLT-4 leukemia
CCRF-CEM leukemia = system: CCRF-CEM leukemia
A498 renal = system: A498 renal

| SMILES | growth (SK-MEL-2 melanoma) | growth (EKVX NSCLC) | growth (SN12C renal) | growth (UO-31 renal) | growth (TK-10 renal) [%] | growth (ACHN renal) | growth (CAKI-1 renal) [%] | growth (MOLT-4 leukemia) | growth (CCRF-CEM leukemia) [%] | growth (A498 renal) [%] |
| --- | --- | --- | --- | --- | --- | --- | --- | --- | --- | --- |
| CCn1c2ccc(O)cc2c2c(C)c3c[n+](C)ccc3c(C)c21 | 40.9% | 73.7% | -32.6% (active) | 64.2% | 45.6 | 60.6% | 85.2 | 17.8% |  |  |
| O=C1c2c(c3c4ccccc4n(CCCCCCN4CCOCC4)c3c3[nH]c4ccccc4c23)C(=O)N1O | 110% | 82.4% | 75.8% | 9.13% (active) | 111 | 92.6% | 96.7 | 66.3% |  |  |
| CCNc1nc(C(F)(F)F)nc2c1sc(=S)n2-c1ccccc1 | 88.1% | 86.1% | 100% | 104% | 88.8 | 93.1% | 93.6 | 81.8% |  |  |
| COc1ccc(-c2cc(-c3cc(OC)ccc3OC)nc(N)c2C#N)cc1 | 77.1% | 70.5% | 59% | 69.4% | 103 | 66.1% | 90.3 | 85% |  |  |
| CCCCCCCCCCCCCCCCCC[n+]1ccc2c(C)c3c(c(C)c2c1)c1cc(O)ccc1n3CC | -33.1% (active) | 19.5% | 1.79% (active) | 39.8% | 17.8 | 25.7% | 71.1 | 19% |  |  |
| COc1cc2c3c(n([C@H]4CCOC4)c(=O)c2cc1OC)-c1cc2c(cc1C3=O)OCO2 | 99.8% | 60% | 22.9% | 10.6% | 90 | 0.59% (active) | 33.5 | 17.2% |  |  |
| CCOC(=O)c1sc2ncnc(Nc3ccc4c(cnn4C(=O)Nc4ccccc4)c3)c2c1C | 85% | 84.3% | 61.3% | 87.6% | 78.6 | 87.6% | 83.9 | 91% |  |  |
| COc1cccc(CNc2cccc3cn[nH]c23)c1O | 103% | 79.9% | 91% | 60.1% | 92.4 | 98.7% | 85.9 | 98% | 101 |  |
| CCc1ccc(-c2ccc(-n3nc(C)c4c(N)nc(Cc5ccccc5)nc43)cc2)cc1 | 36% | 83.8% | 71.1% | 59.2% | 75 | 35.5% |  |  |  | 73.4 |
| CCC(c1ccc(OC)cc1)C(CC)c1ccc(O)c(CN2CCN(C)CC2)c1 (configuration not stated) | 62.2% | 44.3% | 55.1% | 37.3% | 72.2 | 69% | 41.1 | 57.4% | 56.9 |  |
| COc1cc2c3c(n(C4CCNCC4)c(=O)c2cc1OC)-c1cc2c(cc1C3=O)OCO2 | 76.4% | -68.4% (active) | -69% (active) | -70.2% (active) | 76 | -81.7% (active) | 21.4 | -27.1% (active) |  |  |
| O=S(=O)(NCCCNc1nccc(-c2cn(-c3ccccc3)nc2-c2ccc(Cl)c(O)c2)n1)c1ccccc1 | 65.5% | 55.2% | 67.2% | 45.9% | 76.9 | 66.1% | 90.4 | 43.1% |  |  |
